The record followed here is PubChem BioAssay (Tox21).

A number with no mark means an inactive call. Records with an inconclusive call do not appear. Activity calls are given as the source filed them. Unless noted, calls follow the shape of the full dose curve.

The nature of experiment [1]: Nuclear factor erythroid 2-related factor 2/antioxidant responsive element (Nrf2/ARE) small molecule agonists: qHTS cell viability counter screen in human keratinocytes (AID 1919968; active = well fitted curve in the direction sought with a large enough effect in the repeat runs; an effect the other way counts as inactive or inconclusive; also: nearly all actives have a fitted effect of over 55% in size). A digest of the protocol: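 Stably transfected HaCaT (KeratinoSens), 1,500/well. Test agents in DMSO were applied for 23 h, 37 C/5% CO2. CellTiter-Fluor was incubated 1 h before the fluorescence read.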
A general note: In qHTS, concentration-response curves come from the screen itself.

Experiment [2] is described as follows: Nuclear factor erythroid 2-related factor 2/antioxidant responsive element (Nrf2/ARE) small molecule agonists: luciferase reporter gene qHTS assay in human keratinocytes (AID 1919969). Also: nearly all actives have a fitted effect of over 35% in size. Also: potency is read from the fitted curve at half-maximal effect. Background: Reporter assays use an easily measured gene product as a stand-in for the process of interest.
Experiment [3] concerns the target Gonadotropin-releasing hormone receptor (Homo sapiens) (UniProt P30968). Kind of experiment: Human gonadotropin-releasing hormone receptor (GnRHR) small molecule agonists, calcium flux assay in GnRHR-HEK293 cells (AID 1920063). Also: nearly all actives have a fitted effect of over 35% in size. A digest of the protocol: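 Stable human GnRHR HEK293 line. 18 h plating, then calcium dye for 1 h at 37 C. Agonist-mode compound addition from DMSO stocks; fluorescence monitored 3 min.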

Experiment [4] deals with KiSS-1 receptor (Homo sapiens) (UniProt Q969F8). Description: Human kisspeptin (KISS1R) small molecule agonists, calcium flux assay in KISS1R-HEK293 cells (AID 1920064; active = well fitted curve in the direction sought with a large enough effect in the repeat runs; an effect the other way counts as inactive or inconclusive). The procedure, abridged: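 After overnight (18 h) culture at 37 C/5% CO2, human KISS1R-HEK293 cells received calcium dye for 1 h, then test compound; emission at 540 nm (excitation 480 nm) was tracked for 3 min.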
Sequence of KiSS-1 receptor (Homo sapiens) (Q969F8 whole entry, looked up): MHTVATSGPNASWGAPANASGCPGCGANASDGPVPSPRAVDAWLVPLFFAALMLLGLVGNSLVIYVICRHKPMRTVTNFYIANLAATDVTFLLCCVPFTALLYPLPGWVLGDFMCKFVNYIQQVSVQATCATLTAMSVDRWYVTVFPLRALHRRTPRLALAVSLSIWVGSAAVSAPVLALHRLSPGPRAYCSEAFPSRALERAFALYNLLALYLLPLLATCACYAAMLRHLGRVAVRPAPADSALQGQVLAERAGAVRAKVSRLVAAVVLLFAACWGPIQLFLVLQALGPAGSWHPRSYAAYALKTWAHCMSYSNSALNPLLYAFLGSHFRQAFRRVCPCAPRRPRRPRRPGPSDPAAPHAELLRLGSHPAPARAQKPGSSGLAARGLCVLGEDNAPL
A general note: Calcium flux is commonly read through the fluorescence of an indicator in the cells.

Experiment [5] is described as follows: G protein-coupled receptor (GPCR) small molecule agonists, calcium flux assay: HEK293 wild type cell line counter screen (AID 1920065). A digest of the protocol:
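Following 18 h incubation at 37 C/5% CO2, plates got calcium dye for 1 h; compounds, ATP or DMSO were then pinned in and fluorescence followed kinetically (480/540 nm).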

A short description of experiment [6]: p53 small molecule agonists, cell-based qHTS assay with human liver microsomes (AID 1963577).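 Also: p53 response element beta-lactamase reporter cells with liver microsomes plus NADPH.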 A digest of the protocol: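 HLM-supplemented p53RE-bla reporter assay: 16 h compound exposure at 37 C, microsomes and NADPH each 0.5 mg/mL final, read by fluorescence intensity.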
Experiment [7] in a line: p53 small molecule agonists, cell-based qHTS assay with rat liver microsomes: qHTS cell viability counter screen (AID 1963580). Also: nearly all actives have a fitted effect of over 45% in size. The procedure, abridged: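 After the beta-lactamase ratio was read, CellTiter-Glo was added to the same wells and luminescence measured at 30 min; cells had been treated 16 h at 37 C with compounds, rat liver microsomes and NADPH (0.5 mg/mL final each).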

A short description of experiment [8]: p53 small molecule agonists, cell-based qHTS assay: qHTS cell viability counter screen (AID 1963581). Also: nearly all actives have a fitted effect of over 45% in size. The procedure, abridged:
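qHTS counter screen: 16 h compound exposure at 37 C of p53RE-bla HCT-116 cells (4,000 per well, seeded 5 h prior), cell viability by ATP luminescence.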

Experiment [9] is described as follows: p53 small molecule agonists, cell-based qHTS assay (AID 1963582; active = well fitted activation curve with a large enough effect in the signal ratio in the repeat runs, not every such curve was filed as active; the % refers to the signal ratio). A digest of the protocol:
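Measured: fluorescence from cleaved LiveBLAzer substrate. System: p53RE-bla cells, 16 h compound treatment at 37 C, 2 h substrate step at room temperature.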

In experiment [10] the target is 5-hydroxytryptamine receptor 2A (Homo sapiens) (UniProt P28223). Description: 5-hydroxytryptamine receptor 2A (HTR2A) small molecule antagonists, cell-based qHTS assay (AID 1963586). Also: nearly all actives have a fitted effect of over 45% in size. A digest of the protocol: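 CHO cells stably expressing human HTR2A were plated for 18 h at 37 C, then loaded with calcium dye for 1 h. Compounds were preincubated 5 min at room temperature before DOI (4 nM solution) was added. Kinetic fluorescence was read for 3 min.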
Sequence of 5-hydroxytryptamine receptor 2A (Homo sapiens) (P28223 whole entry, looked up): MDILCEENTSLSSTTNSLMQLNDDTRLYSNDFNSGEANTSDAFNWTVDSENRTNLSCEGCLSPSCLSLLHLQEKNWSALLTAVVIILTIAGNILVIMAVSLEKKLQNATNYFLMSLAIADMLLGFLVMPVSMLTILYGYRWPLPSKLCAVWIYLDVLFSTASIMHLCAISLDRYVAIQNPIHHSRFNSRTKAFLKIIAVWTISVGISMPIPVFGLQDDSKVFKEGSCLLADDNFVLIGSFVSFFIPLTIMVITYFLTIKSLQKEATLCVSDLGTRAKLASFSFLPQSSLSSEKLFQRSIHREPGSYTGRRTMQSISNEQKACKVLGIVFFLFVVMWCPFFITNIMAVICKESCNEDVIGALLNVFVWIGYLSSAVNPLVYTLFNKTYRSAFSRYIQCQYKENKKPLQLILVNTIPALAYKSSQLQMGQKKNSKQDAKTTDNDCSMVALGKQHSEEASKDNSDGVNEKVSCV

Experiment [11] shares this target. Description: 5-hydroxytryptamine receptor 2A (HTR2A) small molecule agonists, cell-based qHTS assay (AID 1963587). Also: nearly all actives have a fitted effect of over 30% in size. The procedure, abridged:
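CHO cells stably expressing human HTR2A, plated 18 h, loaded with calcium dye 1 h at 37 C. Agonist mode: compounds added and intracellular calcium fluorescence recorded kinetically for 2 min at 1 sec intervals.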

The target of experiment [12] is Muscarinic acetylcholine receptor M1 (Homo sapiens) (UniProt P11229). Kind of experiment: Cholinergic receptor muscarinic 1 (CHRM1) small molecule antagonists, cell-based qHTS assay (AID 1963588). Also: nearly all actives have a fitted effect of over 40% in size. A digest of the protocol: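 Compounds were tested at 15 concentrations in three independent runs. Dye-loaded CHRM1-CHO cells were exposed 5 min at room temperature before stimulation by acetylcholine added at 50nM. Intracellular calcium was read kinetically on FDSS for 3 min.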
Sequence of Muscarinic acetylcholine receptor M1 (Homo sapiens) (P11229 whole entry, looked up): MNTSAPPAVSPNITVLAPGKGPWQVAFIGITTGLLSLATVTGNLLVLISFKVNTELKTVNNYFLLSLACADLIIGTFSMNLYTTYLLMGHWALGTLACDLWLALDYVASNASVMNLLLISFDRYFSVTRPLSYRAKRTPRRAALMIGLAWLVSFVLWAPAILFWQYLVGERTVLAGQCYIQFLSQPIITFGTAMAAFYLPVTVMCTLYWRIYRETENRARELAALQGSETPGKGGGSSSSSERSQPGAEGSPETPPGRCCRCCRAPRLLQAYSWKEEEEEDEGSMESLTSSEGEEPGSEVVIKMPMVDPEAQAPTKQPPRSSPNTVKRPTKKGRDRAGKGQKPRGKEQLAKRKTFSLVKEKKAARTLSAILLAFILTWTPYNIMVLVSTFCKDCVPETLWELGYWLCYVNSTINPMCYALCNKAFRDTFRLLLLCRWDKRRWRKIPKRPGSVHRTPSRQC

The target is the same in experiment [13]. Kind of experiment: Cholinergic receptor muscarinic 1 (CHRM1) small molecule agonists, cell-based qHTS assay (AID 1963589). Also: nearly all actives have a fitted effect of over 35% in size. The procedure, abridged: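 Kinetic fluorescence (1 s intervals) of calcium-sensitive dye in human M1 CHO cells after compound addition; cells pre-incubated 18 h at 37 C/5% CO2 and dye-loaded 1 h.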
Experiment [14] concerns the target Beta-2 adrenergic receptor (Homo sapiens) (UniProt P07550). Description: Adrenergic beta2 receptor (ADRB2) small molecule antagonists, cell-based qHTS assay (AID 1963592). Also: series mostly up to about 92 µM; nearly all actives have a fitted effect of over 50% in size. The procedure, abridged:
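Assay format: CHO-ADRB2 cells, 18-20hr seeding at 37C/5% CO2, then compound plus 1nM isoproterenol agonist mix for 0.5hr RT. Homogeneous time-resolved fluorescence cAMP detection after 1hr, expressed as 665/615 nm ratio.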

The target in experiment [15] is D(2) dopamine receptor (Homo sapiens) (UniProt P14416). Description: Dopamine D2 receptor (DRD2) small molecule antagonists, cell-based qHTS assay (AID 1963595; active = well fitted inhibition curve with a large enough effect in the signal ratio in the repeat runs, with a control signal flat; the % refers to the signal ratio). A digest of the protocol:
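HTRF cAMP read-out at 665 and 620 nm emission (340 nm excitation). Antagonist mode: compounds were tested against 12 nM quinpirole in DRD2-HEK293 cells, with 200 nM NKH477 raising cAMP and 0.1 mM Ro20-1724 blocking its breakdown.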

A short description of experiment [16]: p53 small molecule agonists, cell-based qHTS assay with rat liver microsomes (AID 1963578). The procedure, abridged: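 Quantitative HTS of the Tox21 10K library: p53RE-bla cells, rat liver microsomes plus NADPH at 0.5 mg/mL final each, 16 h at 37 C, beta-lactamase fluorescence detection.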
The nature of experiment [17]: p53 small molecule agonists, cell-based qHTS assay with human liver microsomes: qHTS cell viability counter screen (AID 1963579). Also: nearly all actives have a fitted effect of over 45% in size. The procedure, abridged: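 Viability of p53RE-bla cells is measured as CellTiter-Glo luminescence following a 16 h, 37 C incubation with compound, liver microsomes from human donors and NADPH.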
The nature of experiment [18]: cAMP Responsive Elements (CRE) small molecule agonists, cell-based qHTS assay (AID 1963590). The procedure, abridged: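 Test agents in DMSO were incubated 3 h at 37 C/5% CO2 with CRE-bla HEK 293T cells seeded 18 h earlier; LiveBLAzer B/G FRET substrate was added and read after 2 h at room temperature.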
The nature of experiment [19]: cAMP Responsive Elements (CRE) small molecule antagonists, cell-based qHTS assay (AID 1963591; active = well fitted inhibition curve with a large enough effect in the signal ratio in the repeat runs, not every such curve was filed as active; the % refers to the signal ratio). A digest of the protocol:
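Reporter line CRE-bla HEK 293T in dialyzed-FBS DMEM; cells preincubated 18 h, treated 3 h with compound plus NKH477 (0.25 uM final); LiveBLAzer FRET, 2 h RT.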

Experiment [20] concerns the target D(2) dopamine receptor (Homo sapiens) (UniProt P14416). Kind of experiment: Dopamine D2 receptor (DRD2) small molecule agonists, cell-based qHTS assay (AID 1963594). Also: nearly all actives have a fitted effect of over 35% in size. The procedure, abridged:
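HEK293 cells stably expressing human DRD2, pre-treated with PDE inhibitor Ro20-1724 (0.1 mM final) and compound 10 min at room temperature, then stimulated with NKH477 (200nM […]) for 30 min. cAMP read by HTRF (665/620 nm).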

Sequence of Gonadotropin-releasing hormone receptor (Homo sapiens) (P30968 whole entry, looked up): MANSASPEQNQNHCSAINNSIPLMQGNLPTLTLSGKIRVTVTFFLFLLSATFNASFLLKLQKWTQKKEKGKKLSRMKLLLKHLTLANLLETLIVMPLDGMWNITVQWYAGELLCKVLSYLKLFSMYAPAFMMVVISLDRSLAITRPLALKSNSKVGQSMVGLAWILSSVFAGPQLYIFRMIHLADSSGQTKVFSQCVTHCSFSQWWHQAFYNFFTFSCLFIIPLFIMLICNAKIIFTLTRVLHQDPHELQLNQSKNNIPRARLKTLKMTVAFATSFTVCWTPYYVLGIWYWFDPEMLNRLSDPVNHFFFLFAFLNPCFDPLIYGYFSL
Sequence of D(2) dopamine receptor (Homo sapiens) (P14416 whole entry, looked up): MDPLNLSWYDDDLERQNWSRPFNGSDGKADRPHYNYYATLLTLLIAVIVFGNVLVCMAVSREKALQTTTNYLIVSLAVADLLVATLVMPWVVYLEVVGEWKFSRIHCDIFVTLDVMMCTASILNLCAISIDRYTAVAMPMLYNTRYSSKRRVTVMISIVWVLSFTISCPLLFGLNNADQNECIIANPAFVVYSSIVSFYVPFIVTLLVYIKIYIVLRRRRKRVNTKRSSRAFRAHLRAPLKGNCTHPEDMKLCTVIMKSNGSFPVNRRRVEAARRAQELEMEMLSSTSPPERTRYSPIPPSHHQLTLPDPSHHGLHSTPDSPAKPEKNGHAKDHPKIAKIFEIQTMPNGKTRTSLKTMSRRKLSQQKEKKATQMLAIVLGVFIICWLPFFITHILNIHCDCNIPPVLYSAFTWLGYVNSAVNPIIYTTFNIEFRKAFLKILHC
Sequence of Beta-2 adrenergic receptor (Homo sapiens) (P07550 whole entry, looked up): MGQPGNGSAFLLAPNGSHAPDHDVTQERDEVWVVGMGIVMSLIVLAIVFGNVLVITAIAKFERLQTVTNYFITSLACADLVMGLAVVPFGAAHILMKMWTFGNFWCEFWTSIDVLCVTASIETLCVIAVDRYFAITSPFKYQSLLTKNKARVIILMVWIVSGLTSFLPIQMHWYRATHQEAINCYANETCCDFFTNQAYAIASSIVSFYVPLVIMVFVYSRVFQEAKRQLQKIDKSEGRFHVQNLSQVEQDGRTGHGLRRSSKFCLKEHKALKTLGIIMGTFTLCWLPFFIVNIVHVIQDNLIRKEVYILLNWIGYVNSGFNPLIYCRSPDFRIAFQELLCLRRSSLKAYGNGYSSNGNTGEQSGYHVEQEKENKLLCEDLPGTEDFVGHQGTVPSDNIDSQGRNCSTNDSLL

On to `CCCCNc1c(C(=O)OCC)c(C)nc2c1cnn2CC`, for which the Potency result in [1], in experiment [2], in [3], in experiment [6], in experiment [7] and in experiment [8] was “inactive” each time. In addition, the Potency result in experiment [9], in [10], in [11], in experiment [12], in [13] and in [14] was “inactive” throughout. For the same compound, in [15], the Potency result was “inactive”. Moreover, the outcome in experiment [4] and in experiment [5] was inactive.

With `CC1=CCC(=C(C)C)CC1`, the Potency result in experiment [1], in experiment [2], in experiment [3], in experiment [16], in experiment [17] and in experiment [7] was “inactive” in each case. Also, the Potency result in experiment [8], in experiment [9], in experiment [10], in [11], in experiment [12] and in experiment [13] was “inactive” throughout. Moreover, the Potency result in [18], in experiment [19], in experiment [14], in experiment [20] and in experiment [15] was “inactive” each time. In addition, the result in [4] and in [5] was inactive.

In the case of `CC1(C)OC[C@@H](COC(=O)CCc2ccc(OC[C@@H](O)CNCCNC(=O)N3CCOCC3)cc2)O1`, the Potency result in [1], in [2], in experiment [3], in experiment [16], in experiment [17] and in experiment [7] was “inactive” throughout. Further, the Potency result in experiment [8], in [9], in experiment [10], in [11], in experiment [12] and in experiment [13] was “inactive” throughout. Further, the Potency result in [18], in experiment [19], in [20] and in experiment [15] was “inactive” throughout. The outcome in experiment [4] and in experiment [5] was inactive.

`NC(=O)N(O)[C@@H]1C=C[C@H](Oc2cccc(Oc3ccc(F)cc3)c2)C1`: the Potency result in experiment [1], in experiment [3], in experiment [6], in experiment [7], in experiment [8] and in experiment [10] was “inactive” each time. The Potency entry in [11], in [12], in experiment [13], in experiment [14] and in experiment [15] was “inactive” each time. Also, the Potency in experiment [2] was 61.1 µM (active). Also, the result in experiment [4] and in experiment [5] was inactive.

On to `FC(F)OC(Cl)C(F)(F)F` (centres undefined), for which the Potency result in experiment [1], in experiment [2], in experiment [3], in experiment [6], in experiment [7] and in experiment [8] was “inactive” in each case. The Potency result in experiment [9], in [10], in experiment [12], in experiment [18], in experiment [19] and in [14] was “inactive” throughout. For the same compound, the Potency entry in experiment [20] and in [15] was “inactive” each time. The result in experiment [4] and in experiment [5] was inactive.

On to `CCN(CC)CC(=O)Nc1c(C)cccc1C(=O)OC`, for which the Potency result in experiment [1], in experiment [2], in experiment [3], in experiment [6], in experiment [7] and in [8] was “inactive” throughout. Also, the Potency result in [10], in [11], in experiment [12], in experiment [13], in experiment [18] and in [19] was “inactive” in each case. In addition, the Potency entry in [14] and in experiment [15] was “inactive” throughout. Besides, the result in [4] and in experiment [5] was inactive.

Consider `COc1cc2[nH]c(=O)[nH]c(=O)c2cc1OC`, for which the Potency result in experiment [1], in [2], in experiment [3], in experiment [16], in [17] and in experiment [7] was “inactive” in each case. The Potency result in [8], in [9], in experiment [10], in [11], in [12] and in experiment [13] was “inactive” throughout. Moreover, the Potency result in [19] and in experiment [15] was “inactive” each time. In addition, the result in experiment [4] and in experiment [5] was inactive.
